In PubChem BioAssay:
“And” between values parts separate entries of the source, which are not always exact repeats. Equal values may be shown once. Records with an inconclusive call do not appear. The source made the active and inactive calls.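 How the source made its calls, unless noted: active means normalized viability below 100% at a tested concentration; inactive means the rest.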

Columns and labels:
[1] = modulation of C. elegans fzo-1 (AID 1259413; call rule not given here;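 further: fzo-1 mutant C. elegans worms in liquid wells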); settings: C. elegans fzo-1 modulator screen, mean read-out; stronger effect = higher value
[2] = EMT-state selective cytotoxicity in co-culture – imaging, PC-3E GFP, TEM4-18 mCherry, primary screen (AID 1345086;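 active means compounds killing one labelled cell type while sparing the other, by normalised counts and ratio limits, not self-fluorescent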;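 on all read-outs here: cells exposed to compound for 72 h before imaging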;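 on red/green cell ratio (normalised): normalised mesenchymal count divided by normalised epithelial count so high means epithelial killing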); settings: PC-3E GFP / TEM4-18 mCherry co-culture, imaging cell counts, at 1 µM; for red/green cell ratio (normalised): actives lie on both sides, counts scaled to control wells, 1 = unselective
[3] = viability loss in pontine glioma line – cell-based, SU-DIPG-XIII, MIPE4.0, CellTiter-Glo, qHTS, dose response (AID 1347061; cut-off not given, nearly all actives have AC50 up to about 37 µM;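 further: cells exposed to compound for 48 hours before readout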); settings: CellTiter-Glo ATP luminescence
[4] = growth inhibition of DIPG cells – cell-based, MIPE4.0 library, CellTiter-Glo luminescence, qHTS (AID 1347066; cut-off not given, nearly all actives have AC50 up to about 30 µM;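 further: cells exposed to compound for 48 hours before readout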); settings: SU-DIPG-VI viability, CellTiter-Glo ATP luminescence
[5] = blockers of cellular phospholipid synthesis – cell-based, LOPAC library, screen 4, primary screen (AID 1347384; call rule not given here); settings: animal cells, phospholipid biosynthesis inhibition screen; at 10 µM
[6] = MELAS cybrid and Rieske KO viability enhancers – cell-based, MELAS cybrids, Rieske KO mouse fibroblasts, CellTiter-Glo, primary screen (AID 1508586;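 active means mean z-score across replicates of 1.96 or higher in either the MELAS or the Rieske mutant cell line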;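 further: z relative to plate mean and SD of compound and empty wells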); settings: low glucose
[7] = viability loss in pontine glioma line – cell-based, SU-DIPG-XVII, MIPE5.0, CellTiter-Glo, qHTS, dose response (AID 1347060; cut-off not given, nearly all actives have AC50 up to about 26 µM;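 on AC50: cells exposed to compound for 48 hours before viability readout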); settings: CellTiter-Glo ATP luminescence
[8] = viability loss in pontine glioma line – cell-based, JHH-DIPG-1, MIPE4.0, CellTiter-Glo, qHTS, dose response (AID 1347062; cut-off not given, nearly all actives have AC50 up to about 27 µM); settings: JHH-DIPG-1 viability, CellTiter-Glo ATP luminescence
[9] = viability loss in pontine glioma line – cell-based, SU-DIPG-IV, MIPE4.0, CellTiter-Glo, qHTS, dose response (AID 1347063; cut-off not given, nearly all actives have AC50 up to about 30 µM;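 further: compound exposure lasted 48 hours before the viability readout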); settings: CellTiter-Glo ATP luminescence
[10] = viability loss in pontine glioma line – cell-based, SU-DIPG-XIII, MIPE5.0, CellTiter-Glo, qHTS, dose response (AID 1347064; cut-off not given, nearly all actives have AC50 up to about 23 µM); settings: CellTiter-Glo ATP luminescence
[11] = viability loss in pontine glioma line – cell-based, SU-DIPG-XXV, MIPE5.0, CellTiter-Glo, qHTS, dose response (AID 1347065; cut-off not given, nearly all actives have AC50 up to about 26 µM;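 further: cells exposed to compound for 48 hours before ATP readout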); settings: CellTiter-Glo ATP luminescence
[12] = JHH-DIPG-1 glioma cell viability, MIPE5.0 library, CellTiter-Glo luminescence, qHTS (AID 1347067; cut-off not given, nearly all actives have AC50 up to about 26 µM;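 further: cells exposed to compound for 48 hours before readout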); settings: JHH-DIPG-1 glioma viability, CellTiter-Glo ATP luminescence
[13] = growth inhibition of DIPG cells – cell-based, MIPE5.0 library, qHTS (AID 1347068; cut-off not given, nearly all actives have IC50 up to about 30 µM); settings: SU-DIPG-XXV viability
[14] = compounds altering HSF1 focus formation in cells – imaging, Selleck Cancer Library (AID 1347162; in the data active means plate-normalised HSF1 focus index below about 0.46); settings: human cells, HSF1 nuclear foci imaging, at 10 µM; SSMD: measured here: HSF1 foci SSMD mean; cell count: measured here: cell number; plate-normalised HSF1 focus index: stronger effect = lower value
[15] = drug combination growth inhibition, ovarian cancer – cell-based, oncology-focused library, rucaparib conditional, profiling panel (AID 1508598); settings: patient-derived ovarian cancer cells, CellTiter-Glo viability, 144 h, stronger effect = lower value
[16] = measured here: epithelial PC-3E GFP cell survival
[17] = measured here: mesenchymal TEM4-18 mCherry cell survival
[18] = MELAS cybrid survival, CellTiter-Glo 48 h, stronger effect = higher value
[19] = Rieske KO mouse fibroblast survival, CellTiter-Glo 72 h

COc1cc2nc(N3CCN(C(=O)C4COc5ccccc5O4)CC3)nc(N)c2cc1OC (stereo unspecified)
active: AC50 [4] 23.5 µM
1.28: normalised cell number [2, 16]
1.03 and 2.18 and 2.11: z-score [6, 19]
0.83: normalised cell number [2, 17]
inactive: mean signal [1] 219 | red/green cell ratio (normalised) [2] 0.65 | outcome [3] | outcome [5]
-0.637 (inactive) and 1.46 and 0.739: z-score [6, 18]

Clc1ccccc1C(c1ccccc1)(c1ccccc1)n1ccnc1
1.43: normalised cell number [2, 17]
1.31: normalised cell number [2, 16]
inactive: mean signal [1] 209 | red/green cell ratio (normalised) [2] 1.09 | outcome [3] | outcome [8] | outcome [9] | outcome [5] | z-score [6, 18] -0.333 and -0.755
0.273 and 0.133: z-score [6, 19]
active: AC50 [7] 23.5 µM

NS(=O)(=O)c1cc(C(=O)O)c(NCc2ccco2)cc1Cl
0.703 and -0.228 and 0.451: z-score [6, 19]
1.14: normalised cell number [2, 17]
inactive: mean signal [1] 263 | red/green cell ratio (normalised) [2] 1.08 | outcome [3] | outcome [4] | z-score [6, 18] -0.297 and -0.16 and 0.0353
1.05: normalised cell number [2, 16]

N#Cc1ccc(C(c2ccc(C#N)cc2)n2cncn2)cc1
2: SSMD [14]
1.28: normalised cell number [2, 17]
-0.000166 and 0.656 and -0.338: z-score [6, 19]
active: viability ([15]; at 0.000305 µM, OCI-P5x cells, with rucaparib 20 µM, 100% = cells with rucaparib alone) 94% | viability ([15]; at 0.000305 µM, OCI-P5x cells, without rucaparib) 91% | viability ([15]; at 0.00122 µM, OCI-P5x cells, without rucaparib) 94.3% | viability ([15]; at 0.00488 µM, OCI-P5x cells, without rucaparib) 97.8%
6610: cell count [14]
inactive: mean signal [1] 236 | red/green cell ratio (normalised) [2] 1.05 | outcome [7] | outcome [8] | outcome [10] | outcome [11] | outcome [4] | outcome [12] | outcome [13] | plate-normalised HSF1 focus index [14] 1.1 | z-score [6, 18] -0.0811 and 0.894 and -0.0703 | viability ([15]; at 0.000305 µM, OCI-C5x cells, with rucaparib 10 µM, 100% = cells with rucaparib alone) 117% | viability ([15]; at 0.000305 µM, OCI-C5x cells, without rucaparib) 101% | viability ([15]; at 0.00122 µM, OCI-C5x cells, with rucaparib 10 µM, 100% = cells with rucaparib alone) 116% | viability ([15]; at 0.00122 µM, OCI-C5x cells, without rucaparib) 113% | viability ([15]; at 0.00122 µM, OCI-P5x cells, with rucaparib 20 µM, 100% = cells with rucaparib alone) 104% | viability ([15]; at 0.00488 µM, OCI-C5x cells, with rucaparib 10 µM, 100% = cells with rucaparib alone) 114% | viability ([15]; at 0.00488 µM, OCI-C5x cells, without rucaparib) 107% | viability ([15]; at 0.00488 µM, OCI-P5x cells, with rucaparib 20 µM, 100% = cells with rucaparib alone) 104% | viability ([15]; at 0.0195 µM, OCI-C5x cells, with rucaparib 10 µM, 100% = cells with rucaparib alone) 117% | viability ([15]; at 0.0195 µM, OCI-C5x cells, without rucaparib) 112% | viability ([15]; at 0.0195 µM, OCI-P5x cells, with rucaparib 20 µM, 100% = cells with rucaparib alone) 109% | viability ([15]; at 0.0195 µM, OCI-P5x cells, without rucaparib) 106% | viability ([15]; at 0.0781 µM, OCI-C5x cells, with rucaparib 10 µM, 100% = cells with rucaparib alone) 123% | viability ([15]; at 0.0781 µM, OCI-C5x cells, without rucaparib) 102% | viability ([15]; at 0.0781 µM, OCI-P5x cells, with rucaparib 20 µM, 100% = cells with rucaparib alone) 106% | viability ([15]; at 0.0781 µM, OCI-P5x cells, without rucaparib) 105% | viability ([15]; at 0.313 µM, OCI-C5x cells, with rucaparib 10 µM, 100% = cells with rucaparib alone) 117% | viability ([15]; at 0.313 µM, OCI-C5x cells, without rucaparib) 106% | viability ([15]; at 0.313 µM, OCI-P5x cells, with rucaparib 20 µM, 100% = cells with rucaparib alone) 104% | viability ([15]; at 0.313 µM, OCI-P5x cells, without rucaparib) 108% | viability ([15]; at 1.25 µM, OCI-C5x cells, with rucaparib 10 µM, 100% = cells with rucaparib alone) 107% | viability ([15]; at 1.25 µM, OCI-C5x cells, without rucaparib) 104% | viability ([15]; at 1.25 µM, OCI-P5x cells, with rucaparib 20 µM, 100% = cells with rucaparib alone) 108% | viability ([15]; at 1.25 µM, OCI-P5x cells, without rucaparib) 107% | viability ([15]; at 5 µM, OCI-C5x cells, with rucaparib 10 µM, 100% = cells with rucaparib alone) 113% | viability ([15]; at 5 µM, OCI-C5x cells, without rucaparib) 128% | viability ([15]; at 5 µM, OCI-P5x cells, with rucaparib 20 µM, 100% = cells with rucaparib alone) 112% | viability ([15]; at 5 µM, OCI-P5x cells, without rucaparib) 104%
1.21: normalised cell number [2, 16]
